Bioassay records as filed in PubChem.
CF NFkB inh – inhibitors of PAF-induced NF-kB signaling, primary screen, cell-based, GFP fluorescence, uHTS; KKLEB NF-kB-GFP reporter, GFP fluorescence overnight; inhibition, % at 5 µM; 360,000 tested, 0.86% active;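 active means at least 50% inhibition at 5 µM, scaled per plate between neutral and stimulator controls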;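 further: PAF is a Pseudomonas aeruginosa culture filtrate used as stimulus; plate controls were PAF-stimulated DMSO wells for no effect and unstimulated DMSO wells for full effect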
Peg3 prom inh – Peg3 promoter-driven luciferase inhibitors, primary screen, cell-based, HeLa, luciferase luminescence | HeLa PEG-Prom luciferase reporter, overnight | inhibition, % at 20 µM | 360,000 tested, 1.7% active | AID 588405, 2011;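 active means inhibition of at least 50% at 20 µM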
TRPM1 prom inh – inhibitors of MITF-dependent TRPM1 promoter reporter, primary screen, cell-based, SK-MEL-5, single point, luciferase. SK-MEL-5 TRPM1 promoter luciferase, 24 h. AID 488899, 2010. 330,000 tested, 0.83% active. inhibition, % at 12.5 µM;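 active means mean inhibition across replicates of 60% or more, whatever share of single replicates reaches that level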
KKLEB cytotox – cytotoxicity in KKLEB CF airway cells, primary screen, cytotoxicity control for CF NF-kB inhibitor project, cell-based, uHTS, fluorescence assay plates | AID 602141, 2011 | KKLEB CF airway cells viability, ATPlite luminescence, overnight; active compounds read low; cells stimulated with P. aeruginosa culture filtrate | 360,000 tested, 0.36% active | activity change (cytotoxicity), % at 5 µM;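 active means corrected activity change at or below -50% at 5 µM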
HIF-2a block – HIF-2a reporter inhibitors, primary screen, luminescence, 786-0 RCC cells | 786-0 RCC cells HIF-2a reporter, luciferase luminescence, overnight | inhibition, % at 18.8 µM | 360,000 tested, 0.72% active | AID 624352, 2012;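 active means inhibition of the luminescence signal of 40% or more relative to plate controls, in a single-dose primary screen at 18.75 µM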
ABHD5-PLIN5 inh – ABHD5-PLIN5 interaction inhibitors, primary screen, cell lysate, split luciferase complementation, luminescence; inhibition, % at 4 µM; Split G. princeps luciferase complementation, 4 h; AID 602281, 2012; 360,000 tested, 0.78% active;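 active means inhibition above the mean inhibition across every tested compound plus 3 SD, cut at about 22% in these data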;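 further: 0% = DMSO only wells and the 100% control is not disclosed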
Mdm2 MdmX conf – retested Mdm2-MdmX interaction blockers, confirmation, cell-based, luminescence, single concentration, set 2. inhibition, % at 8 µM. SaOS-2 split-luciferase Mdm2/MdmX complementation. shares compounds with HIF-2a block. 740 tested, 99% active;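 active means mean inhibition of the luminescence signal across two replicates at or above 26 percent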
HIF-2a conf – HIF-2a reporter inhibitor retest, confirmation, luminescence, 786-0 RCC cells | shares compounds with HIF-2a block | HIF-2a luciferase reporter luminescence, overnight | AID 651580, 2012 | 1,800 tested, 56% active | inhibition, % at 18.8 µM;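 active means mean inhibition across four replicates of at least 40 percent at the single tested concentration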
HIF-1a cs – HIF-1a luciferase reporter signal reduction – MiaPaCa-2 cells, single concentration, counter-screen for HIF-2a inhibitor project, confirmation | shares compounds with HIF-2a block | MiaPaCa-2 HIF-1a luciferase reporter, desferoxamine, overnight | inhibition, % at 18.8 µM | 1,800 tested, 72% active;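 active means mean inhibition of the reporter signal across four replicates at the single tested dose of 50% or more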
Starred values were filed as active, the others as inactive; nt = no result shown. Sampled rows, rich in hits. Any-hit rate of the full collection: about 3.1%.

SMILES	CF NFkB inh	Peg3 prom inh	TRPM1 prom inh	KKLEB cytotox	HIF-2a block	ABHD5-PLIN5 inh	HIF-2a conf	HIF-1a cs	others
COC(=O)CCn1nnc(-c2ccc(C(C)C)cc2)n1	-6	8	68*	10	91*	1	96*	75*
[O-]/C(=C(\C(=S)Nc1cccc2ccccc12)[n+]1ccccc1)c1ccc2c(c1)OCCO2	-5	22	17	12	70*	-5	-40	34
COc1cccc(-c2cnc3c(NC=O)cc(-c4cccc(NC(C)=O)c4)cn23)c1	15	48	nt	-14	-25	-3	nt	nt
O=C(O)c1c(NC(=O)N2CCOCC2)sc2c1CCCC2	-8	-28	-2	-16	55*	1	-12	1
CCN=c1scc(-c2ccc(F)cc2)n1/N=C/c1ccccn1	-8	-306	-84	-25	-349	-5	nt	nt
S=C(Nc1cc(Cl)cc(Cl)c1)NC1CCN(Cc2ccccc2)CC1	31	94*	12	-29	42*	3	12	107*
COc1ccc(-c2cc(-c3ccccc3)c(C#N)c(S(C)=O)n2)cc1 (stereo not given)	13	114*	70*	-28	76*	0	31	98*
CCN(CC)CCn1c2ccccc2c2nc3ccc([N+](=O)[O-])cc3cc21	-68	28	-12	10	-59	-1	nt	nt	Mdm2 MdmX conf=83*
Cc1ccc(N2Cc3ccccc3C2=S)cc1	-7	-270	-67	-4	84*	3	-218	-74
CC1(C)CC(=O)C2=C(C1)NC1=C(C(=O)c3ccccc31)C2c1ccc(O)cc1 (stereo not given)	3	14	-7	-8	44*	10	20	40
COc1cccc(CC2(CO)CCN(Cc3cccn3-c3cccnc3)CC2)c1	13	11	7	-12	10	-2	nt	nt
O=C(NCC1CCCO1)C1CCN(C2CCN(C(=O)Cc3ccsc3)CC2)CC1 (stereo not given)	2	-9	3	15	7	3	nt	nt
CC(C)(C)n1nc(-c2ccc(Cl)cc2)c2c(N)ncnc21	46	69*	-7	4	63*	-11	43*	80*
CCOC(=O)c1c(NC(=O)Cc2cccs2)sc(C(=O)NC2CCCC2)c1C	46	27	4	-42	10	1	nt	nt
Cc1ccc(C(=O)N/C(=C\c2ccc(-c3ccc(Cl)cc3)o2)C(=O)NCCCN(C)C)cc1	23	103*	86*	-20	15	21	nt	nt	Mdm2 MdmX conf=103*
O=[N+]([O-])c1cc(S(=O)(=O)N2CCCCCC2)ccc1F	51*	102*	93*	-26	94*	4	87*	105*
O=C(COC(=O)c1ccc2c(c1)OCO2)Nc1ccccc1F	-10	-30	-15	2	7	17	nt	nt
NC1=NC(=O)/C(=C/c2cccc(F)c2)S1	27	-7	-26	3	-7	1	nt	nt
O=C(O)Cn1ncc2ccccc2c1=O	-2	12	-19	3	9	3	nt	nt
Cc1nc2cc(-c3cccc(F)c3)nn2c(C)c1CCC(=O)N1CCN(c2ccccn2)CC1	-12	-37	27	7	72*	4	81*	59*
CC(=O)c1sc(NC(=O)C2CC(=O)N(Cc3ccccc3)C2)nc1-c1ccccc1 (stereo not given)	-3	4	-6	-13	41*	-7	9	29
N#Cc1c(NC(=O)c2ccccc2)sc2c1CCCCC2	2	-293	-46	-15	-129	7	nt	nt
COc1ccc(-c2oc3ccccc3c(=O)c2OC(C)=O)cc1	24	-117	-40	5	-51	7	nt	nt	Mdm2 MdmX conf=93*
O=C(NC12CC3CC(CC(C3)C1)C2)c1ccc(Br)o1	-8	-7	-2	-6	-23	-8	nt	nt
COc1ccc(OCc2cccc(C(=O)NN)c2)cc1	2	-24	50	3	61*	3	70*	-121
SMILES	CF NFkB inh	Peg3 prom inh	TRPM1 prom inh	KKLEB cytotox	HIF-2a block	ABHD5-PLIN5 inh	HIF-2a conf	HIF-1a cs	others
O=C(Nc1nnc(-c2ccncc2)s1)Nc1ccccc1F	25	-140	-13	8	-161	0	nt	nt
Cc1ccc(/C=C2\Oc3cc(OCC(=O)NN)ccc3C2=O)o1	-4	-6	10	-8	15	-1	nt	nt
CCN(CC)CCN1C(=O)C(=O)/C(=C(/O)c2ccc(S(=O)(=O)N3CCOCC3)cc2)C1c1ccc(Cl)cc1 (stereo not given)	-3	6	4	2	-4	2	nt	nt
O=C(Oc1ccc(N(C(=O)c2ccncc2)S(=O)(=O)c2ccc(F)cc2)cc1)c1ccncc1	44	16	4	3	16	3	nt	nt
COCCNC(=O)[C@H](CSCc1ccccc1)N1Cc2ccccc2C1=O	3	11	-1	-3	48*	-7	14	-6
CC(=O)c1ccc(NC(=O)c2noc3c2CCC3)cc1	-38	28	56	30	49*	-1	72*	61*
COc1cccc(NC(=O)N(C)C[C@H]2OCc3cnnn3CCCC(=O)N([C@H](C)CO)C[C@@H]2C)c1	8	-8	nt	-10	8	3	nt	nt
CC(C)(C)Cc1c(-c2ccco2)nc2ccc(Cl)cn12	-2	-28	nt	3	-34	15	nt	nt
Cc1cc2c(cc1C)CSC(c1ccc3ccccc3c1O)SC2	11	23	4	-15	15	-11	nt	nt
O=C(CCCOc1ccc(Cl)cc1Cl)NCCCO	16	-19	5	-6	-26	3	nt	nt
CC(C)(C)c1ccc(C(=O)N2CCCCCC2=O)cc1	6	35	81*	-4	89*	-1	95*	82*
